PubChem BioAssay (NCATS)
“And” between values parts separate entries of the source, which are not always exact repeats. Equal entries are not always repeated. Results filed as inconclusive are left out. The source made the active and inactive calls. Calls follow the shape of the dose curve; as a rule, active = well fitted curve in the direction sought with a large enough effect; inconclusive = small, poorly fitted or top-dose-only effect, or another doubt; inactive = no such curve, though single readings can be large; an effect the other way counts as inactive or inconclusive.

Assays:
[1] = Viability qHTS for spleen associated tyrosine kinase inhibitor (SYKi) drug resistant MV4-11 cells (AID 1963824); also: nearly all actives have a fitted effect of over 35% in size
Procedure, shortened: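 SYK-inhibitor-resistant MV4-11 AML cells were seeded at 500 per well onto compound and cultured 72 hours (37 °C, 5% CO2). CellTiter-Glo was then added, and after 10 min at room temperature, luminescence gave viability.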

[2] = Cellular viability qHTS for adrenocortical cancer (ACC) cell line NCI-H295R (AID 1963990); also: nearly all actives have a fitted effect of over 60% in size
Procedure, shortened: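 Viability of NCI-H295R after 48 h of treatment (final up to 46 uM) measured through cellular ATP luminescence.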

[3] = Quantitative highthroughput screen to assess conditional lethalithy of NOMO1 cells grown in RPMI1640 with untreated serum (RPMI+s) (AID 1963876); also: nearly all actives have a fitted effect of over 35% in size
Procedure, shortened: (§1)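 Each medium arm—HPLM with 10% dialyzed FBS, or RPMI1640 with 5 mM glucose and 10% untreated or dialyzed FBS—was screened against an 11-point, 3-fold compound titration for 48 h at 37 °C, with CellTiter-Glo luminescence as endpoint.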

[4] = Quantitative highthroughput screen to assess conditional lethalithy of NOMO1 cells grown in RPMI1640 with dialyzed fetal bovine serum (RPMI+ds) (AID 1963877); also: nearly all actives have a fitted effect of over 30% in size; as to Viability: series mostly up to about 46 µM
Procedure, shortened: as §1

[5] = Quantitative highthroughput screen to assess conditional lethalithy of NOMO1 cells grown in Human Plasma-Like Medium with dialyzed fetal bovine serum (HPLM+ds) (AID 1963878); also: nearly all actives have a fitted effect of over 35% in size
Procedure, shortened: as §1

[6] = Quantitative highthroughput screen to assess conditional lethalithy of P12 Ichikawa cells grown in Human Plasma-Like Medium with dialyzed fetal bovine serum (HPLM+ds) (AID 1963879); settings: Potency: viability; also: nearly all actives have a fitted effect of over 35% in size; as to Viability: series mostly up to about 46 µM
Procedure, shortened: as §1

[7] = Quantitative highthroughput screen to assess conditional lethalithy of P12 Ichikawa cells grown in RPMI1640 with dialyzed fetal bovine serum (RPMI+ds) (AID 1963880); settings: Potency: P12-Ichikawa viability; also: nearly all actives have a fitted effect of over 35% in size
Procedure, shortened: as §1

[8] = Quantitative highthroughput screen to assess conditional lethalithy of P12 Ichikawa cells grown in RPMI1640 with untreated serum (RPMI+s) (AID 1963881); settings: Potency: viability; also: nearly all actives have a fitted effect of over 35% in size; as to Viability: series mostly up to about 46 µM
Procedure, shortened: as §1

[9] = Quantitative highthroughput screen to assess conditional lethalithy of SEM cells grown in Human Plasma-Like Medium with dialyzed fetal bovine serum (HPLM+ds) (AID 1963882); also: nearly all actives have a fitted effect of over 35% in size; as to Viability: series mostly up to about 46 µM
Procedure, shortened: as §1

[10] = Quantitative highthroughput screen to assess conditional lethalithy of SEM cells grown in RPMI1640 with unreated serum (RPMI+s) (AID 1963883); also: nearly all actives have a fitted effect of over 35% in size
Procedure, shortened: as §1

[11] = Quantitative highthroughput screen to assess conditional lethalithy of SEM cells grown in RPMI1640 with dialyzed fetal bovine serum (RPMI+ds) (AID 1963884); also: nearly all actives have a fitted effect of over 35% in size; as to Viability: series mostly up to about 46 µM
Procedure, shortened: as §1
Potency is read from the fitted curve at half-maximal effect.

## CN1CCN(CCC(=O)N2c3ccccc3Sc3ccc(C(F)(F)F)cc32)CC1
[1]
  Potency: 23.7 µM (active)
[2]
  Potency: 23.1 µM (active)

## CN(C)CCOC1=Cc2ccccc2Sc2ccc(Cl)cc21
[1]
  Potency: 15 µM (active)
[2]
  Potency: 20.6 µM (active)

## CN[C@@H]1[C@H](O[C@H]2[C@H](O[C@@H]3[C@@H](O)[C@H](O)[C@@H](N=C(N)N)[C@H](O)[C@H]3N=C(N)N)O[C@@H](C)[C@]2(O)C=O)O[C@@H](CO)[C@H](O)[C@H]1O
[1]
  Potency: inactive
[2]
  Potency: inactive

## CO[C@H]1C[C@@H]2CC[C@@H](C)[C@@](O)(O2)C(=O)C(=O)N2CCCC[C@@H]2C(=O)O[C@H]([C@H](C)C[C@@H]2CC[C@H](OP(C)(C)=O)[C@H](OC)C2)CC(=O)[C@H](C)C=C(C)[C@@H](O)[C@@H](OC)C(=O)[C@H](C)C[C@H](C)C=CC=CC=C1C
[3]
  Potency: inactive
[4]
  Potency: inactive

## CC(C)OC(=O)CCCC=CC[C@@H]1[C@H](C=C[C@@H](O)COc2cccc(C(F)(F)F)c2)[C@H](O)C[C@@H]1O
[3]
  Potency: 33200 nM (active)

## COc1ccc2nc(SCc3ncc(C)c(OC)c3C)[nH]c2c1
[1]
  Potency: inactive
[2]
  Potency: inactive

## Cc1cc(C(=O)Nc2cc(Oc3ccc4nc(NC(=O)C5CC5)cn4n3)ccc2C)n(C)n1
[1]
  Potency: 14.8 µM (active)
[2]
  Potency: 22.4 µM (active)

## NS(=O)(=O)c1ccc(NC(=S)N2CCN(C/C=C/c3ccccc3)CC2)cc1
[1]
  Potency: 14.8 µM (active)
[2]
  Potency: inactive

## COc1cc2ncnc(Nc3ccc(F)c(Cl)c3)c2cc1NC(=O)C=CCN1CCCCC1
[3]
  Potency: inactive
[4]
  Potency: inactive

## CCNC(=O)CCC/C=C\C[C@@H]1[C@@H](/C=C/C(O)CCc2ccccc2)[C@@H](O)C[C@@H]1O (stereo partly specified)
[1]
  Potency: 14.8 µM (active)
[2]
  Potency: inactive

## COc1ccc2[nH]c(S(=O)Cc3ncc(C)c(OC)c3C)nc2c1 (stereo unspecified)
[1]
  Potency: 1.64 µM (active)
[2]
  Potency: inactive

## CCCC(=O)O[C@]1(C(=O)CO)CC[C@H]2[C@@H]3CCC4=CC(=O)CC[C@]4(C)[C@H]3[C@@H](O)C[C@@]21C
[1]
  Potency: inactive
[2]
  Potency: inactive

## C[C@@H]1COCCN1c1cc(-c2ccnn2C)c2ccnc(-c3ccn[nH]3)c2n1
[1]
  Potency: 0.0934 µM (active)
[2]
  Potency: 0.158 µM (active)

## C=C1C(=O)O[C@@H]2[C@H]3C(C)=CC[C@@]34O[C@@]4(C)CC[C@@H]12
[1]
  Potency: 1.48 µM (active)
[2]
  Potency: 17.8 µM (active)

## CCC1=C[C@@H]2CN(C1)Cc1c([nH]c3ccccc13)[C@@](C(=O)OC)(c1cc3c(cc1OC)N(C)[C@H]1[C@@](O)(C(=O)OC)[C@H](OC(C)=O)[C@]4(CC)C=CCN5CC[C@]31[C@@H]54)C2
[1]
  Potency: 7.5 nM (active) and 64.5 nM (active)
[2]
  Potency: 20.6 nM (active) and 2.54 µM (active)

## CN(C)CCOc1ccc(-c2nc(-c3ccc4c(c3)CCC4=NO)c(-c3ccncc3)[nH]2)cc1
[3]
  Potency: inactive
[4]
  Potency: 18700 nM (active)

## C/C=C(/C(=C/C)c1ccc(O)cc1)c1ccc(O)cc1
[1]
  Potency: 14.8 µM (active)
[2]
  Potency: 23.1 µM (active) and 6.31 µM (active)

## C#C[C@]1(OC(C)=O)CC[C@H]2[C@@H]3CCC4=C[C@@H](OC(C)=O)CC[C@@H]4[C@H]3CC[C@@]21C
[1]
  Potency: 21.1 µM (active) and 14.6 µM (active)
[2]
  Potency: 20.6 µM (active)

## CC1(C)C(N(O)C(=O)Nc2ccc(Cl)cc2)N(c2ccc(Cl)cc2)C(=O)N1CC(=O)NN=CC=Cc1ccc([N+](=O)[O-])o1 (stereo unspecified)
[3]
  Potency: inactive

## CC(C)C(=O)Nc1ncc(-c2cc(C(F)F)nn2-c2c(Cl)cccc2Cl)s1
[3]
  Potency: inactive

## COc1cc(=C2C=c3ccccc3=N2)[nH]c1=Cc1[nH]c(C)cc1C
[3]
  Potency: inactive

## CCc1ccc(C=C2SC(=S)NC2=O)cc1
[3]
  Potency: inactive

## O=c1ncccn1[C@@H]1O[C@H](CO)[C@@H](O)[C@H]1O
[1]
  Potency: 16.6 µM (active)
[2]
  Potency: inactive

## C[C@@H](C1=C(CCN(C)C)Cc2ccccc21)c1ccccn1
[1]
  Potency: inactive
[2]
  Potency: inactive

## CC[C@H](NC(=O)[C@H](C)NC)C(=O)N1C[C@@H](O)C[C@H]1Cc1c(-c2[nH]c3cc(F)ccc3c2C[C@@H]2C[C@H](O)CN2C(=O)[C@H](CC)NC(=O)[C@H](C)NC)[nH]c2cc(F)ccc12
[1]
  Potency: 0.0074 µM (active)
[2]
  Potency: inactive

## Cc1nnn(C)c1-c1cnc2c3ccc(C(C)(C)O)cc3n([C@H](c3ccccc3)C3CCOCC3)c2c1
[1]
  Potency: 0.003 µM (active)
[2]
  Potency: 0.178 µM (active)

## Nc1ncc(C(=O)NC2CN(C(=O)C3CC3)C2)c2ccc(-c3cccc(F)c3)nc12
[1]
  Potency: 7.42 µM (active)
[2]
  Potency: inactive

## Nc1cccc2c(N)cccc12
[1]
  Potency: 0.545 µM (active)
[2]
  Potency: 39.8 µM (active)

## O=C(NOCC(O)CO)c1cc(Br)c(F)c(F)c1Nc1ccc(I)cc1F (stereo unspecified)
[1]
  Potency: 0.59 µM (active)
[2]
  Potency: 15.8 µM (active)

## CN[C@@H](C)C(=O)N[C@H](C(=O)N1CCC[C@H]1C(=O)Nc1snnc1-c1ccccc1)C1CCCCC1
[1]
  Potency: 0.132 µM (active)
[2]
  Potency: inactive

## CC1(C)CC(O)CC(C)(C)N1[O]
[3]
  Potency: inactive
[4]
  Potency: inactive
[5]
  Potency: inactive
[6]
  Potency: inactive
[7]
  Potency: inactive
[8]
  Potency: inactive
[9]
  Potency: inactive
[10]
  Potency: inactive
[11]
  Potency: inactive

## OC(CN1CCN(c2cccc(Cl)c2)CC1)C(c1ccccc1)c1ccccc1 (stereo unspecified)
[3]
  Potency: 935 nM (active)
[4]
  Potency: 1050 nM (active)
[5]
  Potency: 148 nM (active)
[6]
  Potency: 132 nM (active)
[7]
  Potency: 743 nM (active)
[8]
  Potency: 935 nM (active)
[9]
  Potency: 833 nM (active)
[10]
  Potency: 148 nM (active)
[11]
  Potency: 166 nM (active)

## CN1[C@H]2CC[C@H]1CC(OC(=O)c1c[nH]c3ccccc13)C2 (stereo partly specified)
[3]
  Potency: inactive
[4]
  Potency: inactive
[5]
  Potency: inactive
[6]
  Potency: inactive
[7]
  Potency: inactive
[8]
  Potency: inactive
[9]
  Potency: inactive
[10]
  Potency: inactive
[11]
  Potency: inactive

## O=C1NC(=O)C(=Cc2ccc3nccc(-c4ccncc4)c3c2)S1
[3]
  Potency: 2640 nM (active)
[4]
  Potency: 1320 nM (active)
[5]
  Potency: 662 nM (active)
[6]
  Potency: 7430 nM (active)
[7]
  Potency: 1870 nM (active)
[8]
  Potency: 1870 nM (active)
[9]
  Potency: 935 nM (active)
[10]
  Potency: 935 nM (active)
[11]
  Potency: 833 nM (active)
